# Experimental data from PubChem BioAssay AID1578 (Sanford-Burnham Center for Chemical Genomics, 2009).
# In all, about 290,000 compounds went through this assay and about 3,000 (1%) were called active. The sample as a whole holds a higher share of actives than the screen did. A number with no mark means an inactive call. Rule as the data show it: active = inhibition mostly above about 36% (no sharp cut-off); inactive = mostly below about 34%.
# Test: NOD1 signaling inhibitors, primary screen, cell-based, luminescence, uHTS (AID 1578);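 also: HEK-293T reporter cells stimulated with the NOD1 agonist gamma-tri-DAP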
# Conditions: NOD1-driven NF-kB luciferase reporter cells, at 4 µM, hits give high values
row,SMILES,inhibition
1,O=C(O)CC(C(=O)O)N1C(=O)/C(=C/C=C/c2ccco2)SC1=S (stereo not drawn),-8.8%
2,O=[N+]([O-])c1cnc(Sc2ccncn2)s1,66% (active)
3,CCCC(=O)NC(=S)Nc1cccc(Cl)c1N1CCCC1,-26.8%
4,CCOC(=O)CCSc1nc(-c2ccccc2)cc(C(F)(F)F)n1,-31.4%
5,Cc1c(Cl)cccc1NC(=O)NNC(=O)CCc1ccccc1,28%
6,COc1cc(CCNC(=O)c2ccccc2NC(=O)C2=C(C)OCCS2)cc(OC)c1OC,17.9%
7,O=C(N/N=C/c1ccccn1)c1cccc([N+](=O)[O-])c1,20%
8,CC(C)N(C(=O)CSc1nnc(NC(=O)C2CCC2)s1)C(C)C,-7.8%
9,N#C/C(=C\c1cccc([N+](=O)[O-])c1)C(=O)NCC1CCCO1 (stereo not drawn),-21%
10,CCc1ccn2cc(-c3cc(-c4ccccc4)no3)nc2c1,45.6% (active)
11,CC(CC(=O)Nc1ncc([N+](=O)[O-])s1)c1ccccc1 (stereo not drawn),-19.5%
12,CCc1nnc(NC(=O)c2nn(-c3ccccc3)nc2C)s1,-6.6%
13,Cc1ccc(C(=O)Cn2c(C)cc(C)c(C#N)c2=O)cc1,-3.5%
14,c1coc(C2=NCCc3ccccc32)c1,-18%
15,CCn1c(O)c(C=Nc2ccccc2)sc1=O,-27.2%
16,FC(F)(F)c1cc(Oc2ccc(Cl)cc2)ncc1-c1nnc(-c2ccc(Cl)cc2)o1,-6.5%
17,COc1ccccc1NC(=O)c1ccccc1Nc1ccccc1,-5.4%
18,c1ccc(C2NCCn3cccc32)cc1 (stereo not drawn),-14.6%
19,COc1cc2ccccc2cc1C(=O)Nc1ccc2oc(=O)ccc2c1,46.4%
20,COc1cc2ncnc(NCc3ccccc3)c2cc1OC,-4.6%
21,CCCN(CCC)c1ccc(/C=C/c2ccc3cc(OCC)ccc3n2)cc1,-1.6%
22,Cc1nc(C)c(-c2csc(Nc3ccc(F)cc3)n2)s1,44.7% (active)
23,CN1CCCN(C(=O)/C=C/c2ccc(F)cc2)CC1,-22.5%
24,N#C/C(=C(/O)c1cccc(F)c1)c1nc2ccccc2s1,3.7%
25,Cn1c2ccccc2c(=O)c2cc(C#CC3(O)CCCCC3)ccc21,35%

row,SMILES,inhibition
1,CCN(CC)NC(=O)Nc1ccccc1,1.7%
2,O=C(Nc1sc2c(c1C(=O)O)CCCCC2)c1ccccc1,43.3%
3,O=C(N/N=C/c1cc([N+](=O)[O-])c(N2CCOCC2)cc1N1CCOCC1)c1cccnc1,-24.1%
4,C=CCc1cccc(/C=N/NC(=O)C(C)Nc2ccc(C)cc2)c1O (stereo not drawn),30.7%
5,CC(C)CC(=O)Nc1ncc([N+](=O)[O-])s1,3.6%
6,COc1ccc(CC(=O)Nc2ccccc2NC(=O)Cc2ccc(OC)cc2)cc1,-7.4%
7,N=c1c2c(n(Cc3ccc(F)cc3)c3c1CCC3)CCCC2,22.1%
8,CCC1CCCCN1S(=O)(=O)c1ccc(NC(=O)c2cccs2)cc1 (stereo not drawn),-29.4%
9,CCN1C(=NCC(C)C)N[C@@H](c2cccc(C(F)(F)F)c2)C(C(=O)OC)=C1C,-18.8%
10,c1ccc(-c2nnsc2Sc2ccccn2)cc1,-52.7%
11,O=C(CCn1c2c(c3ccccc31)CCCC2)NNC(=O)c1ccc([N+](=O)[O-])cc1,-4.7%
12,Cc1ccc(C(=O)CCC(=O)Nc2ccc(Cl)c(S(=O)(=O)Nc3cccc(Cl)c3)c2)cc1,19.9%
13,COC(=O)Cc1ccc(NC(=O)c2ccc(C(C)(C)C)cc2)cc1,88.2% (active)
14,CCN=C1NN=C(c2cc(C)n(Cc3ccco3)c2C)CS1,81.7% (active)
15,CCCCC(O)(CCCC)C(=O)NN(C(=O)CCl)c1ccccc1,8.2%
16,CCS(=O)(=O)n1nc(-c2ccccc2)nc1NCc1ccco1,-33.3%
17,COc1ccc(NC(=O)c2ccc3c(c2)NC(=O)CS3)cc1S(=O)(=O)Nc1ccc(Br)cc1,4%
18,CC(C)c1ccc(NC(=O)COC(=O)CCC(=O)c2cccs2)cc1,5.4%
19,O=C(C1CCN(Cc2cn[nH]c2-c2ccc(F)cc2F)CC1)N1CCOCC1,-5.7%
20,CCC(Sc1nc2cc(OC)c(OC)cc2c(=O)n1Cc1ccc(OC)cc1)C(=O)NCCOC (stereo not drawn),-24.5%
21,Cc1ccc2[nH]c3c(=O)n(Cc4ccco4)cnc3c2c1,1.2%
22,N#C/C(=C/c1cccc([N+](=O)[O-])c1)c1nnc2n1CCCCC2,-32.4%
23,O=C(CSc1ncnc2scc(-c3ccccc3)c12)Nc1ccc(C(=O)O)cc1,24.9%
24,CS(=O)(=O)N1CCN(c2ccccc2NC(=O)c2cc(Br)ccc2Cl)CC1,-10.8%
25,C/C(=N\NC(=O)c1cc2ccccc2cc1O)c1cccs1,5.7%

row,SMILES,inhibition
1,CCN1CCCC1CNC(=O)C(=O)NC (stereo not drawn),-17.4%
2,Brc1ccc(-c2nc(-c3ccncc3)no2)cc1,-20.7%
3,CCOc1ccc(C2C(C(=O)c3ccco3)=C(O)C(=O)N2CCN2CCOCC2)cc1 (stereo not drawn),8.2%
4,Cc1ccccc1C(=O)Nc1ccnn1C1CCN(C2CCSCC2)CC1,-16.1%
5,CN=c1scc(-c2ccccc2F)n1/N=C/c1ccc[nH]1,101% (active)
6,Cc1cc(C)n(C(=O)CCCCCCCC(=O)n2nc(C)cc2C)n1,-26.9%
7,O=C(O)C(=O)/C(=C\c1cccc2ccccc12)c1ccc2ccccc2n1,2.3%
8,COC(=O)C(Cc1c[nH]c2ccccc12)NC(=O)c1cccs1 (stereo not drawn),-7.6%
9,C/C=C/Cn1c(SCc2ccccc2)nc2c1c(=O)[nH]c(=O)n2C,35%
10,Cc1cnc(C)c(N2CCN(Cc3nc(-c4cccc(F)c4F)oc3C)CC2)n1,-26.1%
11,Cc1ccc2c(c1)C1CN(C)CCC1N2C(=S)NC(=O)c1ccc(Br)cc1 (stereo not drawn),61.2% (active)
12,Cc1ccc(C(=O)N2CCN(c3ccccc3)CC2)cc1S(=O)(=O)N1CCCC1,3.9%
13,CC(Nc1nc(-c2ccccc2F)nc2ccccc12)c1ccccc1 (stereo not drawn),-6.1%
14,Oc1c(Br)cc(Br)cc1CNn1cnnc1,5.1%
15,O=C(/C=C/c1ccccc1)NCCc1ccc2c(c1)OCCO2,-27.8%
16,Cc1cc(C)c2c(N)c(C(=O)c3ccccc3)oc2n1,2%
17,COc1ccc(OCc2nc(N)nc(Nc3cccc(C)c3C)n2)cc1,-7%
18,CCOc1cc(C(c2c(C)[nH][nH]c2=O)c2c(C)[nH][nH]c2=O)cc(Cl)c1O,7.7%
19,CC1CCCN(S(=O)(=O)c2ccc3oc(=O)ccc3c2)C1 (stereo not drawn),-39.5%
20,COc1ccc(N(C)C(=O)c2cnc(N3CCN(c4ncccn4)CC3)c3ccccc23)cc1,-20%
21,CCN(Cc1cc2ccccc2[nH]c1=O)S(=O)(=O)c1ccc(OC)cc1,-5.3%
22,COCCNC(=S)NNC(=O)CSCc1ccc(Cl)cc1Cl,-40.2%
23,O=C(O)CSc1c2c(nc3cc(C(=O)NCCN4CCOCC4)ccc13)CCC2,91.8% (active)
24,O=C(Nc1nc(-c2ccc3c(c2)OCO3)cs1)C1CC1,-36.4%
25,CC1CCCCN1CCNC(=O)c1ccc2c(c1)N(Cc1ccccc1F)C(=O)c1ccccc1S2=O (stereo not drawn),-12.3%

row,SMILES,inhibition
1,ClCc1nc2ccccc2c2ccccc12,64.7% (active)
2,COc1cc(NC(=O)c2ccco2)c(OC)cc1NC(=O)CSc1ncc(-c2ccc(F)cc2)[nH]1,-33.5%
3,CCSC1=NN2CCS(=O)(=O)N=C2S1,44.5% (active)
4,CC(=O)NNC(=O)CCn1c2c(c3ccccc31)CCCC2,-2%
5,O=C1Cc2cc(S(=O)(=O)N3CCCCC3)ccc2N1,-22.1%
6,CN(C)S(=O)(=O)c1ccc(N2CCCC2)c(C(=O)Nc2ccccc2N2CCOCC2)c1,-0.9%
7,COc1ccc(-c2cn[nH]c2-c2ccc(OCc3ccc([N+](=O)[O-])cc3)cc2O)cc1OC,34.4%
8,CCC(NC(=O)c1cc(COc2ccc(OC)cc2Cl)on1)c1ccncc1 (stereo not drawn),-10.3%
9,Cc1nn(C)cc1CNC(=O)c1ccc(Br)o1,-3.1%
10,O=C(O)c1cccc(N2C(=O)/C(=C/c3ccc([N+](=O)[O-])cc3)C=C2c2ccccc2)c1,55.4% (active)
11,COc1ccc(CCNc2oc(Cc3ccccc3)nc2C#N)cc1OC,25.6%
12,COc1cccc(/C=N/Nc2ncccc2[N+](=O)[O-])c1OC,39.6% (active)
13,Cc1ccc(S(=O)(=O)N2CCN(c3ccnc4cc(Cl)ccc34)CC2)cc1,16.3%
14,CCOC(=O)C1CCN(S(=O)(=O)c2cccc3nonc23)CC1,-27.8%
15,CC12CCC(=O)N1C(C(=O)Nc1nnc(SCc3ccccc3F)s1)CS2 (stereo not drawn),-32.1%
16,c1ccc(Sc2cccc3ccccc23)c(CNC2=NCCN2)c1,-31.1%
17,Cn1ncc2c(NNC(=O)c3ccc(O)cc3)ncnc21,-28%
18,O=S(=O)(CCSc1ccccn1)c1nc2ccccc2s1,74.4%
19,CCN(CC)CCNC(=O)c1cn(CC)c2ccc(S(=O)(=O)N(C)C)cc2c1=O,-4.5%
20,CCc1c(C)nc2c(Br)cccc2c1SCCC#N,22.1%
21,CCCOC(=O)c1[nH]c2c(c1C)C(=O)CC(c1ccc(OC)c(OC)c1)C2 (stereo not drawn),-5.9%
22,Cc1ccc(C(=O)NCCn2cc(SCC(=O)Nc3cc(C)on3)c3ccccc32)cc1,-10.3%
23,NCCN1C(=O)S/C(=C\c2ccc3c(c2)OCO3)C1=O,27.3% (active)
